Among the data in PubChem BioAssay (NCATS) are outcome, Potency and activation values, retold here.

Assay [1] in a line: Confirmation and Secondary Assay for Modulators of Hemoglobin Beta Chain Splicing at IVS2 654 locus (AID 910).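 Note: HeLa cells stably carrying EGFP split by mutant beta-globin IVS2-654 intron; % of control where 0% means no effect.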 An outline of the steps:
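Readout: per-well total peak green fluorescence (488 nm ex, 500–520 nm em) from objects 5–250 µm, reflecting correct splicing of an EGFP-654 reporter. Compounds were applied for 2 days at 37 °C to overnight-plated HeLa EGFP-654 cells; controls were DMSO and 500 nM IVS2-654 PNA.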

Assay [2] has as its target Pyruvate kinase (Leishmania mexicana) (UniProt Q27686). In words: qHTS Validation Assay for Inhibitors of Leishmania Mexicana Pyruvate Kinase (AID 945).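 Note: 0% = DMSO only neutral control wells.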 An outline of the steps: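 Luminescent ATP detection (PKLight) after a 1 h room-temperature reaction of 0.2 nM LmPYK E451W mutant with 0.5 mM PEP and 0.1 mM ADP at pH 7.2. Activity is normalized to DMSO-only control wells.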

The target in assay [3] is Pyruvate kinase PKM (Homo sapiens) (UniProt P14618). The assay can be described thus: qHTS Assay for Activators of Human Muscle Pyruvate Kinase (AID 954; active = well fitted curve in the direction sought with a large enough effect, not every such curve was filed as active;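 note: 0% = uninhibited enzyme and -100% = no enzyme or full thiadiazolimine inhibition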). An outline of the steps:
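Screening used highly purified human pyruvate kinase M2 under submaximal activity, with PEP at its Km and ADP below Km. After an hour at room temperature, ATP was read by luciferase luminescence.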
Background: In qHTS, concentration-response curves come from the screen itself.

Assay [4] can be described thus: qHTS Assay for Identification of Small Molecule Agonists for Thrombopoietin (TPO) Signaling Pathway (AID 917). Note: % is set by controls: 0 for no effect and ±100 for the full control effect. An outline of the steps:
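Luciferase reporter (Glycoprotein IIb promoter) in IL-3-deprived Ba/F3 cells carrying human TPO receptor; compounds co-added with 26 pM TPO, incubated 24 h, 37 C. Steadylite luminescence measured after 10 min.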

Assay [5] can be described thus: MultiTox-Fluor Cytotoxicity Assay - LYMP1-001 - Dead Cells (AID 946).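 Note: 0% = DMSO and 100% = tetraoctylammonium bromide.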 An outline of the steps:
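In this qHTS, 15 uM tetraoctylammonium bromide defined 100% and DMSO defined basal activity. Lymphoblastoid cells (LYMP1-001, 2500 per well) received compound for 16 hr at 37 C before a fluorogenic dead-cell substrate readout at 485/520 nm.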

A short description of assay [6]: MultiTox-Fluor Cytotoxicity Assay - LYMP1-001 - Live Cells (AID 947).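 Note: 0% = DMSO only and full inhibition = tetraoctylammonium bromide control.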
Assay [7] is described as follows: Cell Viability - LYMP1-002 - Assay at 16 hr (AID 948).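 Note: 0% = DMSO alone and full effect = 92 µM tetraoctylammonium bromide.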 An outline of the steps: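 ATP luminescence (CellTiter-Glo) was measured after 16 hr compound exposure at 37 C of 2500 lymphoblastoid LYMP1-002 cells per well. Concentration-response curves were fitted with the Hill equation to give AC50.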
The nature of assay [8]: MultiTox-Fluor Cytotoxicity Assay - LYMP1-003 - Dead Cells (AID 961).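 Note: cells exposed to compound for 16 h at 37 °C; 0% = DMSO and 100% = tetraoctylammonium bromide; nearly all actives have a fitted effect of over 70% in size.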 In short, it runs like this: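 Acute toxicity is scored as increased dead-cell protease activity in human lymphoblastoid LYMP1-003 cells after 16 h compound exposure in complete culture medium. Activity is normalized to DMSO basal and 15 uM tetraoctylammonium bromide as full response.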
The nature of assay [9]: MultiTox-Fluor Cytotoxicity Assay - LYMP1-003 - Live Cells (AID 962).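 Note: cells exposed to compound for 16 hours at 37 °C; 0% = DMSO only and full loss = 92 µM tetraoctylammonium bromide; cytotoxic hits lower the live-cell protease signal.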 In short, it runs like this:
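Readout: live-cell fluorescence (Ex/Em=405/510) from GF-AFC cleavage after 60 min MultiTox-Fluor reagent at room temperature. Lymphoblastoid LYMP1-003 cells, 16 hr compound treatment, 37 C. Concentration-response fitted to standard Hill equation for AC50.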

The nature of assay [10]: Cell Viability - LYMP1-003 - Assay at 24 hr (AID 963).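 Note: plate controls were DMSO only for no effect and tetraoctylammonium bromide positive control for full effect.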 An outline of the steps:
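CellTiter-Glo luminescence (intracellular ATP) read after 24 hr, 37 C compound exposure of 2500 LYMP1-003 human lymphoblastoid cells/well in complete medium; qHTS concentration series; AC50 via standard Hill equation.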

Assay [11] can be described thus: Cell Viability - LYMP1-003 - Assay at 40 hr (AID 964). Note: series mostly up to about 92 µM; % is set by controls: 0 for no effect and ±100 for the full control effect; nearly all actives have a fitted effect of over 60% in size. An outline of the steps: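 LYMP1-003 lymphoblastoid cells, 2500/well; 5 hr preincubation, 40 hr compound exposure, 37 C; CellTiter-Glo 30 min RT; luminescence; Hill-fit AC50. Positive control tetraoctylammonium bromide.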
A short description of assay [12]: Confirmation and Secondary Assay for Modulators of Hemoglobin Beta Chain Splicing at IVS2 705 locus (AID 930).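 Note: HeLa cells stably expressing the EGFP-705 splicing reporter; GFP fluorescence per well restored by corrected splicing of the IVS2-705 intron in EGFP; series mostly up to about 46 µM; % of control where 0% means no effect.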 In short, it runs like this: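 Read-out: total peak GFP fluorescence per well (488 nm excitation, 500-520 nm emission) by laser-scanning cytometry. Cells: HeLa EGFP-705 splicing reporter, 2 days compound exposure in Optimem/2% FCS.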
Assay [13] in a line: Cell Viability - LYMP2-001 (AID 921). Note: potency is the fitted concentration of half-maximal effect; nearly all actives have a fitted effect of over 70% in size. In short, it runs like this:
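Cellular ATP loss read by luciferase luminescence after 24 h compound exposure at 37 C in complete medium. LYMP2-001 lymphoblastoid cells, 2500/well; qHTS concentration-response data fitted with Hill equation for AC50.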

Assay [14] is described as follows: MultiTox-Fluor Cytotoxicity Assay - LYMP1-002 - Dead Cells (AID 960).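 Note: cells exposed to compound for 16 h at 37 °C; 0% = DMSO and 100% = tetraoctylammonium bromide; nearly all actives have a fitted effect of over 60% in size.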 In short, it runs like this:
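Readout: fluorescence at 485/520 from cell-impermeant bis-AAF-R110 cleaved by proteases leaking from damaged cells. LYMP1-002 lymphoblastoid line, 16 hr compound treatment at 37 C, concentration-response in qHTS format; Hill-equation AC50 values.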

Assay [15] addresses Muscarinic acetylcholine receptor M1 (Rattus norvegicus) (UniProt P08482). In words: qHTS Assay for Antagonists of Acetylcholine Muscarinic M1 Receptor: Kinetic Measurement of Intracellular Calcium Response (AID 943).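 Note: Fluo-4 calcium signal as peak divided by basal fluorescence over 4 min; series mostly up to about 35 µM; nearly all actives have a fitted effect of over 75% in size.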 In short, it runs like this:
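Read-out: peak over basal Fluo-4 fluorescence, kinetic at 1 Hz for 4 min after EC80 carbachol (100 nM final). Rat M1-CHO cells, dye loaded 1 h at 37C, compound added 10 min before agonist.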

Assay [16] shares this target. In words: qHTS Assay for Antagonists of Acetylcholine Muscarinic M1 Receptor: Measurement of IP-One Response (AID 944). Note: nearly all actives have a fitted effect of over 75% in size. Note: potency is the fitted concentration of half-maximal effect. An outline of the steps:
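Read-out: HTRF competition between d2-IP1 and Eu-cryptate anti-IP1 antibody, emission 620 and 665 nm. Stimulus was carbachol, EC80 (200 nM), for 30 min in M1-CHO cells (rat receptor), after 10 min compound pre-treatment.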

A short description of assay [17]: qHTS Assay for Identification of Small Molecule Agonists for Hypoxia Response Element Signaling Pathway (AID 914; active = well fitted activation curve with a large enough effect in the signal ratio, with a control signal flat, not every such curve was filed as active; the % refers to the signal ratio; note: % of control where 0% means no effect). The conditions noted are these: ME-180 (cervical carcinoma) HRE-bla reporter, beta-lactamase ratio, CoCl2, 17 h; active compounds read high. In short, it runs like this: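 HRE-bla ME-180 cells, overnight plating in Opti-MEM with 0.5% dialyzed FBS; cpd titration + EC50 CoCl2, 17 h, 37 degrees Celsius; CCF4 2.5 h RT; 460/530 nm ratio; AC50.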

SMILES strings stand for the structures. A number with no mark means an inactive call. Inconclusive results are not listed. Calls of active or inactive are those of the source. Unless noted, calls come from the whole dose curve; as a rule, active = well fitted curve in the direction sought with a large enough effect; inconclusive = small, poorly fitted or top-dose-only effect, or another doubt; inactive = no such curve, though single readings can be large; an effect the other way counts as inactive or inconclusive.

Muscarinic acetylcholine receptor M1 (Rattus norvegicus), sequence (P08482 whole entry, looked up): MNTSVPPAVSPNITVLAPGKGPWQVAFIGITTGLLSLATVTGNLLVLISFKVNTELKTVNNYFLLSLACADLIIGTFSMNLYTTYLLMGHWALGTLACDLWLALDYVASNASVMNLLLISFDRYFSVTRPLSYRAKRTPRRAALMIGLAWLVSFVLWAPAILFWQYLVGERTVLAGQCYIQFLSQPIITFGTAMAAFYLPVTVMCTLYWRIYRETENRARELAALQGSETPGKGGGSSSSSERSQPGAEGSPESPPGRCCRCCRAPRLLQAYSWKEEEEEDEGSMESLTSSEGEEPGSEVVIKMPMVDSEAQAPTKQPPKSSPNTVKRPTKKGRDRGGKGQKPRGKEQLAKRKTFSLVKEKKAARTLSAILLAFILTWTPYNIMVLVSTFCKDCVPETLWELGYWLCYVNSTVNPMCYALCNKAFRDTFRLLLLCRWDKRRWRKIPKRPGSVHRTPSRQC
Pyruvate kinase PKM (Homo sapiens), sequence (P14618 whole entry, looked up): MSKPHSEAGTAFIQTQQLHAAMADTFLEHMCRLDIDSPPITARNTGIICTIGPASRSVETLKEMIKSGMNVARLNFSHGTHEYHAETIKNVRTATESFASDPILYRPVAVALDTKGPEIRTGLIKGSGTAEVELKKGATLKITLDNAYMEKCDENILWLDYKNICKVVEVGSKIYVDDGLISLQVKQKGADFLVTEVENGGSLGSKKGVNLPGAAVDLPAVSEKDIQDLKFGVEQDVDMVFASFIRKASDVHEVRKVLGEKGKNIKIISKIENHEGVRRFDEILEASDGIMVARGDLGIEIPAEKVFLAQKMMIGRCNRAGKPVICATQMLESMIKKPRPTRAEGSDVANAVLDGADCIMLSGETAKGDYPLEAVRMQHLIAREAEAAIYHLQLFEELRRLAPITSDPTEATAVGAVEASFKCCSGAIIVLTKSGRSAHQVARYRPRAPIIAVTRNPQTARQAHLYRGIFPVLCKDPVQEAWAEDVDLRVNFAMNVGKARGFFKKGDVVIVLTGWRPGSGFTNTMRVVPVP

`CNCCC=C1c2ccccc2CCc2ccccc21`: the call in assay [1], in assay [2] and in [3] was inactive.
Consider `C[C@]12CC[C@@H]3c4ccc(O)cc4CC[C@H]3[C@@H]1CC[C@@H]2O`, for which the call in [4], in [2] and in assay [3] was inactive. Further, the Potency result in assay [5], in assay [6], in assay [7], in assay [8], in assay [9] and in [10] was “inactive” in each case. In assay [11], the Potency result is “inactive”.
Regarding `CCCCC1=NC2(CCCC2)C(=O)N1Cc1ccc(-c2ccccc2-c2nn[nH]n2)cc1`, the result in assay [1] and in assay [12] was inactive.
On to `CC(=O)O[C@]1(C(C)=O)CC[C@H]2[C@@H]3C[C@H](C)C4=CC(=O)CC[C@]4(C)[C@H]3CC[C@@]21C`, for which the Potency in assay [13] was 31.6 µM (active). For the same molecule, the Potency entry in assay [5], in assay [6], in assay [7], in assay [14], in [8] and in assay [9] was “inactive” in each case. For the same molecule, the Potency entry in assay [10] and in [11] was “inactive” each time.
Regarding `O=C1c2ccccc2C(=O)C1c1ccccc1`, the result in assay [1] and in [12] was inactive.
With `C[C@@H]1C(=O)NC2=Nc3cccc(Cl)c3CN21`, the molecule was classed as inactive in [4], in assay [15], in [2] and in assay [3]. In addition, in [16], the Potency result is “inactive”.
Consider `CCCCC(CC)CN=C(N)NC(N)=NCCCCCCN=C(N)NC(N)=NCC(CC)CCCC` (stereo unspecified), for which the molecule was called inactive in assay [1] and in [12].
For `CN1[C@@H]2CC[C@H]1CC(OC(=O)c1c[nH]c3ccccc13)C2` (stereo partly specified), the outcome in [4], in assay [2] and in assay [3] was inactive.
In the case of `O=C1CCC(c2ccc(-n3ccnc3)cc2)=NN1`, the result in assay [4], in [15], in assay [2] and in assay [3] was inactive. The Potency entry in [16] is “inactive”.
For `CC(C)(C(=O)c1cccnc1)c1cccnc1`, the activation in [17] was -12.9%.
As for `CC(Cc1cccc(C(F)(F)F)c1)NCCOC(=O)c1ccccc1` (stereo unspecified), the call in assay [1] and in [12] was inactive.
With `N[C@@H](Cc1cnc[nH]1)C(=O)O`, the outcome in assay [4], in assay [15], in [2] and in assay [3] was inactive. In addition, the Potency entry in assay [16] is “inactive”.
As for `Oc1cc(O)c2c(c1)O[C@H](c1ccc(O)c(O)c1)[C@H](O)C2`, the outcome in [4], in assay [15], in assay [2] and in [3] was inactive. Besides, the Potency entry in [16] is “inactive”.
Take `COc1cc(NS(C)(=O)=O)ccc1Nc1c2ccccc2nc2ccccc12`: the Potency in assay [16] is 10 µM (active). Moreover, the molecule was called inactive in assay [3].
